biological target: PDE1C; assay: pooled miR-30 sensor sort-seq; sequence = guide strand; conditions: shRNA
Further: reference of the scale not given here.

Sequence	sensor-assay potency score (higher = more potent)
AATTGTTTGACCAAAGACCGTA	0.319
ATTCTCTCCACAAATATCCCAG	-0.723
TAGAGTGATCCTTCTTGTCTGT	0.0178
TAAGATCTACCACTGAAGCTTC	-0.318
TTTTCTTTGAATCATTTCCGAT	-1.12
TTGAGTAAAAATCTCACGTTGT	0.531
TTTTCCTCTGCTTCCTTCTTGG	-0.143
TTTGAGTAAAAATCTCACGTTG	-0.294
TTTTGTGCTTGCTGTATCCCAC	-0.201

biological target: PDE8B; assay: as above; conditions: shRNA

Sequence	sensor-assay potency score (higher = more potent)
TAAACACATACTCGTTTCCTGA	-0.83
TACAATAATTTCATGATGCTTA	-0.231
TTAAAAACTCACATACTCCAAA	-0.433
TAGCAAGCAATTATGCTGCTAT	0.445
TATATTTATAACCTTTGTGATG	-1.47
ATCGCTCTGACTATCTTCCTTT	-0.16
ATTGATTATATTTATAACCTTT	-0.571
TTCATCTTTGGTACCCAGCTGA	-0.0849
TTGCATTCACAGTCGCTGCCTT	-0.0743
TCTTAGTAAACACATACTCGTT	-0.91
AATCTCTAGAACTCTGTCCAAG	-1.58
TTAGTAAACACATACTCGTTTC	-0.767
